In the library only some 2.3% were active in any assay of this set; here they are far more common.
CHT allo act = human CHT allosteric activation. B-score at 10 µM. AID 488977. CHT-expressing cells, membrane potential dye, choline EC20; active compounds read high; LV-AA mutant CHT in HEK293 cells. 310,000 compounds, 0.49% hits. Q9GZV3;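 active = initial fluorescence not abnormally high and integrated response B-score, plate-corrected, over 3 SD above library mean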
ANO1 activ = mouse TMEM16A channel activation, primary screen; Q8BHY3; HEK293 TMEM16A/YFP-H148Q/I152L, iodide quench fluorescence; active compounds read low; B-score at 10 µM; 340,000 compounds, 0.3% hits; AID 623877;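 active = fluorescence-ratio B-score plate-corrected deviation score at least 3 library SD below zero, with starting fluorescence score within 5 deviations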;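 also: channel opened by trigger with iodide after compound preincubation; score built on the fluorescence ratio of max minus min over baseline; more negative score means more quench and so TMEM16A activation or potentiation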
Target sequence (Q8BHY3 whole entry, looked up): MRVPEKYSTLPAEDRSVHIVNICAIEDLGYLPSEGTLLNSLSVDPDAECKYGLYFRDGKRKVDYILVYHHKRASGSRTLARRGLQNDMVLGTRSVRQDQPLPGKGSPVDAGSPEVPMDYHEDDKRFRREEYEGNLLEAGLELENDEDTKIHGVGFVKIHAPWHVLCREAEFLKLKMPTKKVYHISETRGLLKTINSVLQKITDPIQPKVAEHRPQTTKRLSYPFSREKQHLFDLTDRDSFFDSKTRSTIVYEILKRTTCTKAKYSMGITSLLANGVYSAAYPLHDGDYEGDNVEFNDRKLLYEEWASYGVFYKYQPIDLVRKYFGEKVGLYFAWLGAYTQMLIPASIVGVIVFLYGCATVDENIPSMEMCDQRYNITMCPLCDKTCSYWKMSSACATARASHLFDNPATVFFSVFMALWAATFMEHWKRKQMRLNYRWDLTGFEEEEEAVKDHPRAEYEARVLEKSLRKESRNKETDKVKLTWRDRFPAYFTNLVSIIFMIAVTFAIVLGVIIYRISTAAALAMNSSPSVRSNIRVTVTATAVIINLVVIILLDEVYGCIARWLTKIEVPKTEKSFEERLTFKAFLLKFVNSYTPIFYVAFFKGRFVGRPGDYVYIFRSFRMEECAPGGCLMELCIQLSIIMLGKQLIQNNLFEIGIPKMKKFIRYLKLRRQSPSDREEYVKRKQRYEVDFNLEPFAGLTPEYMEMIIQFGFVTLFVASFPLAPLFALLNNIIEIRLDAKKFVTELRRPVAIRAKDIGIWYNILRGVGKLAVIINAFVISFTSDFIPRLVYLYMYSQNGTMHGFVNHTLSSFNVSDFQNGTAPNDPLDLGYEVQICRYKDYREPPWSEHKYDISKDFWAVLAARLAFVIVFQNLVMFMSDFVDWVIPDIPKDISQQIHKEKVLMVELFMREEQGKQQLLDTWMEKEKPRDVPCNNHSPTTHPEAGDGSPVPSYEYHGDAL
TMEM16A inh = inhibitors of mouse TMEM16A calcium-activated chloride channel. HEK293 TMEM16A/YFP iodide influx fluorescence, ionomycin. normalized B-score (activity score, 25-100; higher = stronger inhibition) at 10 µM. Q8BHY3. 310,000 compounds, 1.2% hits;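 active = ratio plate-corrected score three or more library SD toward inhibition, starting fluorescence score within five deviations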;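 also: score derived from kinetic fluorescence span divided by baseline fluorescence per well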
CHT block = inhibitors of human choline transporter CHT; Q9GZV3; CHT-expressing cells, membrane potential dye, choline response; active compounds read low; B-score at 10 µM; 310,000 compounds, 0.86% hits; AID 488975;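 active = B-score over 3 SD under the library average, and starting fluorescence ratio not unusually high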;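 also: choline stimulus applied at its EC90 after an EC20 pre-addition; B-score computed on integrated fluorescence ratio after choline addition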
TMEM16A reconf = reconfirmed blocker of mouse TMEM16A calcium-activated chloride channel. HEK293 TMEM16A/YFP-H148Q, iodide quench fluorescence; ionomycin added to raise cell calcium. 2,300 compounds, 39% hits. inhibition, % at 10 µM. shares compounds with TMEM16A inh;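 active = mean duplicate percent inhibition, scaled so buffer wells are 0 and the reference blocker 100, over three buffer SD above buffer mean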
HEK293 Ca mobil = calcium mobilization counter-screen hit for TMEM16A inhibitor series; shares compounds with TMEM16A inh; TMEM16A/YFP HEK293, Fluo4 calcium mobilization; calcium response (% of ionomycin), % at 10 µM; 2,300 compounds, 2% hits;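 active = duplicate-averaged calcium signal over 20% of the ionomycin maximum, relative to buffer baseline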;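 also: each well's signal is peak minus trough fluorescence divided by its pre-addition baseline; 0% = buffer wells and 100% = ionomycin wells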
Parental YFP cnt = counter-screen for TMEM16A inhibitors: effect in parental YFP-HEK293 cells; shares compounds with TMEM16A inh; iodide YFP quench, ionomycin; YFP ratio F(max-min)/F0 at 10 µM; 2,300 tested, under 10 active;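 active = yellow fluorescent protein signal ratio exceeding the buffer control mean by over 5 SD of those controls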;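 also: ratio is mean of duplicate wells from kinetic YFP trace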
ClC-1 rat inh = rat ClC-1 inhibition, TMEM16A specificity screen; shares compounds with TMEM16A inh; ratio percent, % at 10 µM; 2,300 tested, under 10 active; CHO ClC-1-YFP, iodide influx fluorescence quench; iodide control reads 0, buffer control 100; AID 652236;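 active = duplicate-mean ratio percent above the mean of iodide-only control wells, which defines zero, plus 5 of their SD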;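 also: higher percent means stronger block of ClC-1 iodide influx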
* marks the source's active call; other numbers are inactive results; i = inactive; . = not tested or not shown.

SMILES | CHT allo act | ANO1 activ | TMEM16A inh | CHT block | TMEM16A reconf | HEK293 Ca mobil | Parental YFP cnt | ClC-1 rat inh
CCN(CC)C(=O)C1CCCN(c2ccc([N+](=O)[O-])cc2/C=N/NC(=O)c2cccc(Br)c2)C1 (stereo not given) | i | i | 100* | i | i | i | -0.86 | -12.0
COCCN(C(=O)CCC(=O)Nc1nccs1)C(C(=O)NC(C)(C)C)c1ccc(C)cc1 (stereo not given) | i | i | i | i | . | . | . | .
Cn1c(=O)oc2cc(S(=O)(=O)N3CCN(C(=O)c4ccco4)CC3)ccc21 | i | i | 100* | i | i | i | -1.01 | -5.5
COc1ccc(N(CC(=O)NC2CCCC2)C(=O)Cn2nnc(-c3ccc(C)cc3)n2)cc1 | i | i | 25* | i | i | i | -0.928 | -4.0
COC(=O)c1ccc(COC(=O)C2CCN(S(=O)(=O)c3ccc(C)c(C)c3)CC2)o1 | i | i | i | i | . | . | . | .
CC(CCc1ccccc1)NC(=O)CCNS(=O)(=O)c1ccccc1C(F)(F)F (stereo not given) | . | i | . | . | . | . | . | .
COc1ccccc1NS(=O)(=O)c1ccc(O)c(C(N)=O)c1 | i | i | i | i | . | . | . | .
CN(C)S(=O)(=O)c1cccc(N=C2SCCN2Cc2ccccc2)c1 | i | i | 100* | i | 35.5%* | i | -0.872 | -7.5
O=S(=O)(NCC(c1ccco1)N1CCc2ccccc2C1)c1ccc(Br)cc1 (stereo not given) | i | i | 25* | i | i | i | -0.822 | -5.0
COC(=O)C1=CN(Cc2ccccc2)C=C(C(=O)OC)C1c1ccc(O)c(OC)c1 | i | i | i | i | . | . | . | .
CC12CC3(C)CC(C)(C1)CC(C(=O)NC1=NCCS1)(C2)C3 | i | i | 25* | i | i | i | -1.14 | -4.5
CC(=O)Nc1ccc(S(=O)(=O)O)c(OC(C)=O)c1 | . | i | . | . | . | . | . | .
CCOC(=O)c1c(-c2ccccc2)csc1NC(=O)CSc1nc(N)cc(N)n1 | i | i | 25* | i | 30.5%* | i | -0.846 | -5.0
Cc1ccc(C(=O)NCC(=O)OCn2nnc3ccccc3c2=O)cc1 | . | i | . | . | . | . | . | .
Cc1ccc(C(=O)N2[C@@H]3CN(C)C(=O)[C@@]2(C)[C@H]2C(=O)N(C)C(=O)[C@@H]32)cc1 | . | i | . | . | . | . | . | .
CC(C)(Oc1ccc(Cl)cc1)C(=O)OCn1nnc2ccccc2c1=O | i | i | 100* | i | i | 32.0%* | -1.06 | -1.0
Cc1cccc(OCC(=O)NNc2c3ccccc3nc3ccccc23)c1 | i | i | 25* | i | i | i | -1.11 | -4.5
Cc1cc(C)c(OCC(=O)OCC(=O)NNC(=O)c2ccccc2F)c(C)c1 | . | i | . | . | . | . | . | .
CCCCC1CC(C)(C(=O)CSc2nc3ccccc3s2)OC1=O (stereo not given) | i | i | 100* | i | 30.0%* | i | -1.01 | -2.5
CCC(C)[C@H](NC(=O)N1CC(=O)Nc2ccccc21)C(=O)N1CCC[C@H]1C(=O)O (stereo not given in full) | i | i | i | i | . | . | . | .
Cc1cccc(OCC(=O)Nc2cc(NC(=O)COc3cccc(C)c3C)cc(C(=O)O)c2)c1C | i | i | i | i | . | . | . | .
Cc1nc(C)c(-c2csc(Nc3cccc(O)c3)n2)s1 | i | i | 100* | i | 38.0%* | i | -0.807 | -8.0
CCn1nc(C(=O)NCCc2ccc3c(c2)OCCO3)c2ccccc2c1=O | . | i | . | . | . | . | . | .
COc1ccc(CC2(CO)CCN(Cc3cnc(-c4ccccc4C)nc3)CC2)cc1 | i | i | 25* | i | i | i | -1.05 | -9.0

Screens (PubChem BioAssay)
